Compound activity (PubChem BioAssay)
KDM5B inh: inhibitors of human KDM5B histone demethylase. Q9UGL1. KDM5B demethylase, FDH-coupled NADH fluorescence (FDH is formaldehyde dehydrogenase). Potency, µM (doses to about 57.7 µM), hits mostly inhibitors. actives 2.6% (n = 220,000); active = well fitted inhibition curve with a large enough effect; inconclusive = small, poorly fitted or top-dose-only effect; inactive = no such curve, though single readings can be large or run the other way; also: potency is read from the fitted curve at half-maximal effect; 0% is about no effect; nearly all actives have a fitted effect of over 70% in size
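KDM5BΔAP (200 nM final) in 50 mM HEPES pH 7.5, 0.01% Tween-20 was preincubated 10 min at RT with compound over a concentration range. Substrate mix (H3K4me3 12.5 µM, α-KG 25 µM, Fe²⁺, ascorbate, NAD⁺, FDH) was added, and NADH fluorescence change over 30 min gave dose-response curves.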
IP6K1 inh: IP6K1 kinase inhibition. actives 0.81% (n = 140,000). activity change, % (series mostly up to about 58 µM). Q92551. IP6K1 kinase, ADP-Glo luminescence, 2 h; active compounds read low; in the data active = activity change below about -25%; also: % is scaled to controls: 0 for no effect and ±100 for the full control effect
Target sequence (Q92551 whole entry, looked up): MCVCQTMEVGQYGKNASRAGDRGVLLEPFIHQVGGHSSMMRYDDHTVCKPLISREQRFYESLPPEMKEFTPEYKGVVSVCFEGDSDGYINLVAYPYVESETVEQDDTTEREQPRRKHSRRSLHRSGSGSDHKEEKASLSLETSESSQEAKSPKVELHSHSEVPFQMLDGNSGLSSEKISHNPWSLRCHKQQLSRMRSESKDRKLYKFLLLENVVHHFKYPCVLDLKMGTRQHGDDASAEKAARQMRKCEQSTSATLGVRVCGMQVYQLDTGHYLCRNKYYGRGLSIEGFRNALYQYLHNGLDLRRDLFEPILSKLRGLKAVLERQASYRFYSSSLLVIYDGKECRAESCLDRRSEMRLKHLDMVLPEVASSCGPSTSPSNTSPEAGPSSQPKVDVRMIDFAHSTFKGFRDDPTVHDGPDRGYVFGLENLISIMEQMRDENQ
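ADP-Glo luminescence measures ADP made by human IP6K1 during a 2 h RT reaction with ATP/IP6 (mix at 1.3 mM/130 uM); top library doses 57.5 and 19.1 uM final.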
* marks the source's active call; other numbers are inactive results; i = inactive; ? = inconclusive; . = no result given. Shown are actives, neighbours in structure and some others; about 2.8% of the full set was active somewhere.

SMILES	KDM5B inh	IP6K1 inh
O=C(CCNc1c(-c2ccc(F)cc2)nc2cnccn12)NC1CCCC1	28µM*	-3
O=C(NC1CCc2nnc(C3CC3)n2CC1)c1cccs1 (configuration not stated)	i	6
COc1nccnc1NC1CCN(C(=O)c2cccc(C)c2)CC1	32µM*	18
CCc1ccc(NC(=O)c2cc(-c3ccc[nH]3)n[nH]2)cc1	i	-3
O=C(NC1CCN(c2nccc(Nc3ccccc3F)n2)CC1)c1cccc(Cl)c1	.	-6
COc1ccc(CN2CCCC23Cc2ccccc2CNC3=O)c(O)c1 (configuration not stated)	i	-7
COc1ccccc1-c1ccc(CN2CCCCC2C(=O)NCC(F)F)cc1 (configuration not stated)	.	18
CN(C)c1ccc2ncc(Nc3ccc(Cl)cn3)n2n1	35µM*	-12
O=C(NCCc1ccccc1)c1nc2sccn2c1-c1ccc(F)cc1	.	6
COc1ccc2[nH]c(C(=O)NCC(=O)N3CCCCCCNC(=O)CC3c3ccccc3)cc2c1 (configuration not stated)	16µM*	14
O=C(NC1CCN(Cc2cccc(-c3cccs3)c2)CC1)c1cccnc1	.	-3
Cc1ccc(-c2c(C(=O)NCCc3ccccc3)nc3sccn23)cc1	.	8
O=C(c1ccc(N2CC3CC(C2)[C@H]2CCCC(=O)N2C3)nc1)N1CCN(c2ncccn2)CC1 (some centres not stated)	?	7
COc1ccccc1-c1cccc(CN2CCCC(C(=O)NC(C)C)C2)c1 (configuration not stated)	.	-2
N#Cc1cccc(CN2C[C@@H](CO)[C@H](c3ccccn3)C2)c1	13µM*	6
O=C(CNC(=O)c1ccc(-c2cccc(C(F)(F)F)c2)cc1)NCc1cccs1	.	2
COc1nc2nc(CCc3ccccc3)n(C)c2cc1-c1cccc(NC(C)=O)c1	35µM*	5
COc1ccc(S(=O)(=O)Nc2nc3ccccc3nc2Nc2ccc(Br)cc2)cc1	i	.
COCc1ccc2c(c1)c(OC(C)(C)C(=O)NC1CCOCC1)nn2CCC(C)C	40µM*	-2
O=C(CCc1ncc(-c2ccc(F)cc2)o1)NCCc1ccc(F)cc1	i	.
COc1ccc2[nH]c(C(=O)NCC(=O)N3CCCCCNC(=O)CC3c3ccccc3)cc2c1 (configuration not stated)	28µM*	-4
Cc1ccsc1CN1CCCCC12Cc1ccccc1CNC2=O (configuration not stated)	?	5
O=C(NC1CCN(c2ccc3nnc(-c4ccccc4)n3n2)C1)c1ccccc1 (configuration not stated)	.	-17
CSc1ccc(-c2cccc(C(=O)NCC(=O)NCc3ccc(F)cc3)c2)cc1	.	4
COc1ccc(Cn2ccc3nc(C)c(C(=O)Nc4cccc(SC)c4)cc3c2=O)cc1	?	-1
SMILES	KDM5B inh	IP6K1 inh
CCn1c(C)ccc(C(=O)N[C@@H]2COCC[C@H]2Oc2ccccn2)c1=O	28µM*	-2
COc1cccc(-c2cc3c(=O)n(CCNC(=O)Cc4ccc(F)cc4)ccn3n2)c1	i	-6
CN1CCCC2(C1)CN(C)c1ccc(C(=O)Nc3ccccc3)cc12 (configuration not stated)	?	5
N#Cc1ccccc1-c1ccc(C=O)o1	i	.
O=C(NCc1cccc(C(F)(F)F)c1)c1ccc2nccn2c1	35µM*	-12
CCc1nnc(CN(CC)C(=O)c2ccc3nc(-c4ccccc4)cn3c2)o1	28µM*	-2
CC(C)C(=O)Nc1ccc(C2(C(=O)N3CCN(c4ccccc4)CC3)CCCCC2)cc1	i	2
COc1nccnc1NC1CCN(C(=O)c2n[nH]c3c2CCCC3)CC1	32µM*	-4
O=C(NCc1ccccc1Cl)C1CCCN(Cc2cccc(-c3ccsc3)c2)C1 (configuration not stated)	.	-2
O=C(c1ccncc1)N1CCC2(CC1)CC(N(Cc1ccc(F)cc1)C1CC1)CCO2 (configuration not stated)	32µM*	1
O=C(NCCc1ccccc1)c1ccc2nccn2c1	.	17
Cc1cc2ncc(C(=O)NCc3ccccc3)cn2n1	.	2
COc1ccc(-c2cccc(C(=O)N3CCN(C(=O)c4ccc(C(F)(F)F)cc4)CC3)c2)nn1	.	-5
C#C[C@]1(OC(C)=O)CCC2C3CCc4cc(OC(C)=O)ccc4C3CCC21C (some centres not stated)	i	.
COc1ccccc1C(=O)NCc1nnc2cc(-c3nc(C4CC4)no3)ccn12	28µM*	7
CN(C)C[C@@H]1CN(C)C[C@H]1NC(=O)c1nn(C)c2ccccc12	32µM*	7
O=C(NCc1ccccc1F)c1ccc2nc(-c3ccccn3)oc2c1	.	-14
CCOC(=O)Cn1c(C2CC(=O)N(Cc3ccccc3)C2)nc2ccccc21 (configuration not stated)	i	.
CCc1nc2nccc(-c3cc(OC)c(OC)c(OC)c3)n2n1	?	0
Cn1nc(C(=O)N2CCC[C@H](n3c(=O)n(CC4CC4)c4cccnc43)C2)c2ccccc21	.	-16
CCCCCNC(=O)Cc1csc2nc(C)c(-c3cc(C)n(-c4cc(Cl)ccc4C)n3)c(=O)n12	?	-4
O=C1Nc2ccc(-c3ccco3)cc2C(=O)N2CCN(C(=O)c3ccccc3)C[C@H]12	35µM*	8
Cc1ccc(C(=O)N[C@@H]2CN(c3ncccn3)C[C@H]2CO)nc1	20µM*	7
COc1ccc(CN2CCNc3cc(-c4ccccc4)ncc3C2)cc1O	i	-6
Cn1c2c(c3cc(F)ccc31)CN(C(=O)Nc1ccc(F)c(Cl)c1)CC2	32µM*	-8
SMILES	KDM5B inh	IP6K1 inh
COCCN1C(=O)CS(=O)C12CCN(C(=O)C1(c3ccc(OC)cc3)CC1)CC2 (configuration not stated)	i	-12
COc1ccc(Nc2ccnc(N3CCN(C(=O)c4ccccc4F)CC3)n2)cc1	.	24
Cn1ncc2c(C(=O)NCCCNC(=O)OC(C)(C)C)cc(-c3ccccc3C(F)(F)F)nc21	.	-1
C=C(C)CNC(=O)CC1COc2ccc(C(=O)NCCOC)cc2N1C (configuration not stated)	?	1
CC(=O)c1cccc(NC(=O)C2=CC(c3ccco3)=NS(=O)(=O)N2C)c1	i	-12
COc1ccccc1-c1onc(C)c1C(=O)NCc1cccc(C)c1	i	20
O=C1CSc2ccc(C(=O)OCC(=O)c3cccs3)cc2N1	i	.
O=C(NC(=O)c1ccc(F)cc1)Nc1ccc(-c2cc(C(F)(F)F)nn2-c2ccccc2)cc1	?	24
O=C(Nc1cccc(C(F)(F)F)c1)c1nc2c(o1)CCN(Cc1ccccc1F)CC2	?	-2
CCn1nccc1C(=O)NCCn1ccn2nc(-c3ccc(C)c(C)c3)cc2c1=O	35µM*	-6
COc1ccc(CNC(=O)c2cc3n(n2)CC(c2ccc4c(c2)OCO4)OC3)cc1OC (configuration not stated)	25µM*	-7
Cc1ccc(-n2nc(-c3c(C)nc4scc(CC(=O)NC(C)C)n4c3=O)cc2C)cc1	?	3
O=C(NC1CCCCCC1)C1c2ccccc2C(=O)N1Cc1ccccc1Cl (configuration not stated)	?	7
